Experimental data from PubChem BioAssay (NCATS).
A number with no mark means an inactive call. Inconclusive results are not listed. A call without a number means that no potency is given here. Activity calls are given as the source filed them. The call rests on the fitted dose curve; in most records, active means well fitted curve in the direction sought with a large enough effect; inconclusive means small, poorly fitted or top-dose-only effect, or another doubt; inactive means no such curve, though single readings can be large; an effect the other way counts as inactive or inconclusive.

Columns and labels:
[1] = qHTS assay for measurement of the activity of small molecule inhibitors on Zika virus induced Caspase-3 activity in human iPSC derived neural progenitor cells (hNPCs) (AID 1224857); further: nearly all actives have a fitted effect of over 65% in size
Outline: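 Caspase-3/7 induction by a 6-hour ZIKV infection was quantified with a luminescent Caspase-Glo 3/7 reagent incubated 30 minutes at room temperature. Compounds were preincubated with hNPCs for 1 hour; inhibition was calculated against uninfected and infected control wells.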

[2] = qHTS assay for measurement of the activity of small molecule inhibitors on Zika virus induced Caspase-3 activity in human astrocytoma cells (AID 1224859)
Outline: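 In SNB-19 cells plated at 250 cells/well and grown 16-20 h, compounds were applied 1 h before ZIKV (2 FFU/cell). Six hours later caspase-3/7 luminescence was recorded.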

[3] = qHTS assay to identify small molecule inhibitors of chordoma cells - UCH-1 (AID 1259355); further: nearly all actives have a fitted effect of over 55% in size
Outline: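 Luminescent ATP read-out (CellTiter-Glo, 30min at room temperature) measured viability of UCH-1 cells exposed for 48hr to test drugs at 15 concentrations, co-dosed with a five-agent combination of auranofin, camptothecin, doxorubicin, rubitecan and topotecan.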

[4] = qHTS assay to identify small molecule inhibitors of chordoma cells - UCH-2 (AID 1259356); further: series mostly up to about 46 µM
[5] = P-glycoprotein substrates identified in KB-8-5-11 adenocarcinoma cell line, qHTS therapeutic library screen (AID 1346987); conditions: outcome: dose series up to 44.5 µM; further: series mostly up to about 44 µM; nearly all actives have a fitted effect of over 65% in size
Outline: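 P-gp-mediated resistance screen: KB-8-5-11 cells treated 72 h with compounds in dose-response. CellTiter-Glo viability.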

[6] = NS1 protein of Zika virus - qHTS assay to identify small molecule inhibitors in human HEK 293 cells (AID 1347053); further: series mostly up to about 46 µM; nearly all actives have a fitted effect of over 55% in size
Outline: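 HEK 293; 20 h pre-culture, 37 C/5% CO2; cpd 1 h pre-infection; ZIKV MR766, MOI = 0.5, 24 h, 37 C; TR-FRET NS1 readout (two anti-NS1 Abs); norm. to no-virus vs infected.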

[7] = qHTS of pediatric cancer cell lines to identify multiple opportunities for drug repurposing: Primary screen for TC32 cells (AID 1347089); further: nearly all actives have a fitted effect of over 60% in size
Outline: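 Luminescent ATP read-out (CellTiter-Glo) of metabolically active TC32 cells after 48 h exposure. Concentration-response curves came from 11-point (MIPE, 0.78 nM–46 µM) or 8-point (NPC, 0.59 nM–46 µM) primary titrations; follow-up used 11 points.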

[8] = qHTS of pediatric cancer cell lines to identify multiple opportunities for drug repurposing: Primary screen for DAOY cells (AID 1347090); further: series mostly up to about 46 µM; nearly all actives have a fitted effect of over 55% in size
Outline: (§1)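 Eight- or eleven-point concentration series, 48 h treatment at 37 degrees C in growth media; readout CellTiter-Glo luminescence. Potency and efficacy were taken from the concentration-response curves.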

[9] = qHTS of pediatric cancer cell lines to identify multiple opportunities for drug repurposing: Primary screen for SJ-GBM2 cells (AID 1347091)
Outline: as §1

[10] = qHTS of pediatric cancer cell lines to identify multiple opportunities for drug repurposing: Primary screen for A673 cells (AID 1347092); further: nearly all actives have a fitted effect of over 45% in size
Outline: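 Cell viability of A673 measured by CellTiter-Glo ATP luminescence after 48 hours compound exposure. Dilution series spanned 0.78 nM to 46 µM (MIPE, 11-point) or 0.59 nM to 46 µM (NPC, 8-point); bortezomib 2.3 uM positive control.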

[11] = qHTS of pediatric cancer cell lines to identify multiple opportunities for drug repurposing: Primary screen for SK-N-MC cells (AID 1347093); further: potency means the concentration at half of the fitted maximal effect
Outline: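 Metabolically active cells were quantified by ATP-dependent luminescence (CellTiter-Glo, 15 min at room temperature) following 48 h treatment. Cells had been plated at 500-1,000 per well and settled for 5 h beforehand.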

[12] = qHTS of pediatric cancer cell lines to identify multiple opportunities for drug repurposing: Primary screen for BT-37 cells (AID 1347094); further: series mostly up to about 57 µM
Outline: (§2)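 Readout: CellTiter-Glo luminescence, 48 h treatment. Controls DMSO (neutral) and bortezomib 2.3 µM final (positive). Potency and efficacy taken from primary-screen concentration-response curves.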

[13] = qHTS of pediatric cancer cell lines to identify multiple opportunities for drug repurposing: Primary screen for NB-EBc1 cells (AID 1347095)
Outline: as §2

[14] = qHTS of pediatric cancer cell lines to identify multiple opportunities for drug repurposing: Primary screen for U-2 OS cells (AID 1347096); further: nearly all actives have a fitted effect of over 50% in size
Outline: (§3)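 Cells (500-1,000/well) in growth media were settled 5 h at 37 degrees C, then given compounds for 48 h. Viability was read as CellTiter-Glo luminescence. Primary runs used MIPE at 11 points (0.78 nM-46 µM) and NPC at 8 points (0.59 nM-46 µM); follow-ups used 11 points.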

[15] = qHTS of pediatric cancer cell lines to identify multiple opportunities for drug repurposing: Primary screen for Saos-2 cells (AID 1347097); further: nearly all actives have a fitted effect of over 40% in size
Outline: as §2

[16] = qHTS of pediatric cancer cell lines to identify multiple opportunities for drug repurposing: Primary screen for SK-N-SH cells (AID 1347098); further: nearly all actives have a fitted effect of over 65% in size
Outline: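 Cells (500-1,000/well) rested 5 h, then received compounds for 48 h; metabolically active cells were measured by CellTiter-Glo luminescence. Final concentrations spanned up to 46 µM (MIPE, 11-point) or 0.59 nM-46 µM (NPC, 8-point) in primary screens, 11-point in follow-ups.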

[17] = qHTS of pediatric cancer cell lines to identify multiple opportunities for drug repurposing: Primary screen for NB1643 cells (AID 1347099); further: nearly all actives have a fitted effect of over 50% in size
Outline: as §2

[18] = qHTS of pediatric cancer cell lines to identify multiple opportunities for drug repurposing: Primary screen for LAN-5 cells (AID 1347100)
Outline: as §3

CCCNC(C)C(=O)Nc1c(C)csc1C(=O)OC (configuration not stated)
outcome [1]: inactive | outcome [2]: inactive | outcome [3]: inactive | outcome [4]: inactive | outcome [5]: inactive | outcome [6]: inactive | outcome [7]: inactive | outcome [8]: inactive | outcome [9]: inactive | outcome [10]: inactive | Potency [11]: inactive | outcome [12]: inactive | outcome [13]: inactive | outcome [14]: inactive | outcome [15]: inactive | outcome [16]: inactive | Potency [17]: inactive | outcome [18]: inactive

NC(=O)CCCCC1CCSS1 (configuration not stated)
outcome [1]: inactive | outcome [2]: inactive | outcome [3]: inactive | outcome [4]: inactive | outcome [5]: inactive | outcome [6]: inactive | outcome [7]: inactive | outcome [8]: inactive | outcome [9]: inactive | outcome [10]: inactive | Potency [11]: inactive | outcome [12]: inactive | outcome [13]: inactive | outcome [14]: inactive | outcome [15]: inactive | outcome [16]: inactive | Potency [17]: inactive | outcome [18]: inactive

CC1CCN(CCCC(=O)c2ccc(F)cc2)CC1
outcome [1]: inactive | outcome [2]: inactive | outcome [3]: inactive | outcome [4]: inactive | outcome [5]: inactive | outcome [6]: inactive | outcome [7]: inactive | outcome [8]: inactive | outcome [9]: inactive | outcome [10]: inactive | Potency [11]: inactive | outcome [12]: inactive | outcome [13]: inactive | outcome [14]: inactive | outcome [15]: inactive | outcome [16]: inactive | outcome [18]: inactive

CC(=O)Oc1cccc(C)c1
outcome [1]: inactive | outcome [2]: inactive | outcome [3]: inactive | outcome [4]: inactive | outcome [5]: inactive | outcome [6]: inactive | outcome [7]: inactive | outcome [8]: inactive | outcome [9]: inactive | outcome [10]: inactive | Potency [11]: inactive | outcome [12]: inactive | outcome [13]: inactive | outcome [14]: inactive | outcome [15]: inactive | outcome [16]: inactive | Potency [17]: inactive | outcome [18]: inactive

O=c1[nH]c(=O)c2ccccc2o1
outcome [1]: inactive | outcome [2]: inactive | outcome [3]: inactive | outcome [4]: inactive | outcome [5]: inactive | outcome [6]: inactive | outcome [7]: inactive | outcome [8]: inactive | outcome [9]: inactive | outcome [10]: inactive | Potency [11]: inactive | outcome [12]: inactive | outcome [13]: inactive | outcome [14]: inactive | outcome [15]: inactive | outcome [16]: inactive | outcome [18]: inactive

COC(=O)c1ccc(O)cc1
outcome [1]: inactive | outcome [2]: inactive | outcome [3]: inactive | outcome [4]: inactive | outcome [5]: inactive | outcome [6]: inactive | outcome [7]: inactive | outcome [8]: inactive | outcome [9]: inactive | outcome [10]: inactive | Potency [11]: inactive | outcome [12]: inactive | outcome [13]: inactive | outcome [14]: inactive | outcome [15]: inactive | outcome [16]: inactive | Potency [17]: inactive | outcome [18]: inactive

Cc1[nH]c(C)c(Cl)c(=O)c1Cl
outcome [1]: inactive | outcome [2]: inactive | outcome [3]: inactive | outcome [4]: inactive | outcome [5]: inactive | outcome [6]: inactive | outcome [7]: inactive | outcome [8]: inactive | outcome [9]: inactive | outcome [10]: inactive | Potency [11]: inactive | outcome [12]: inactive | outcome [13]: inactive | outcome [14]: inactive | outcome [15]: inactive | outcome [16]: inactive | Potency [17]: inactive | outcome [18]: inactive

CC(C)(C)NCC(O)COc1cccc2c1CCC(=O)N2 (configuration not stated)
outcome [1]: inactive | outcome [2]: inactive | outcome [3]: inactive | outcome [4]: inactive | outcome [5]: inactive | outcome [6]: inactive | outcome [7]: inactive | outcome [8]: inactive | outcome [9]: inactive | outcome [10]: inactive | Potency [11]: inactive | outcome [12]: inactive | outcome [13]: inactive | outcome [14]: inactive | outcome [15]: inactive | outcome [16]: inactive | Potency [17]: inactive | outcome [18]: inactive

CNc1c2c(nn1C)CCCC2
outcome [1]: inactive | outcome [2]: inactive | outcome [3]: inactive | outcome [4]: inactive | outcome [5]: inactive | outcome [6]: inactive | outcome [7]: inactive | outcome [8]: inactive | outcome [9]: inactive | outcome [10]: inactive | Potency [11]: inactive | outcome [12]: inactive | outcome [13]: inactive | outcome [14]: inactive | outcome [15]: inactive | outcome [16]: inactive | Potency [17]: inactive | outcome [18]: inactive

O=C(O)COC(=O)Cc1ccccc1Nc1c(Cl)cccc1Cl
outcome [1]: inactive | outcome [2]: inactive | outcome [3]: inactive | outcome [4]: inactive | outcome [5]: inactive | outcome [6]: inactive | outcome [7]: inactive | outcome [8]: inactive | outcome [9]: inactive | outcome [10]: inactive | Potency [11]: 26.6 µM (active) | outcome [12]: inactive | outcome [13]: inactive | outcome [14]: inactive | outcome [15]: inactive | outcome [16]: inactive | outcome [18]: inactive

Cc1cc(C)c(NC(=O)CN(CC(=O)O)CC(=O)O)c(C)c1Br
outcome [1]: inactive | outcome [2]: inactive | outcome [3]: inactive | outcome [4]: inactive | outcome [5]: inactive | outcome [6]: inactive | outcome [7]: inactive | outcome [8]: inactive | outcome [9]: inactive | outcome [10]: inactive | Potency [11]: inactive | outcome [12]: inactive | outcome [13]: inactive | outcome [14]: inactive | outcome [15]: inactive | outcome [16]: inactive | Potency [17]: inactive | outcome [18]: inactive

O=C1c2ccccc2C(=O)C1c1ccc(Br)cc1
outcome [1]: inactive | outcome [2]: inactive | outcome [3]: inactive | outcome [4]: inactive | outcome [5]: inactive | outcome [6]: inactive | outcome [7]: inactive | outcome [8]: inactive | outcome [9]: inactive | outcome [10]: inactive | Potency [11]: inactive | outcome [12]: inactive | outcome [13]: inactive | outcome [14]: inactive | outcome [15]: inactive | outcome [16]: inactive | outcome [18]: inactive

C[C@@H](N)C(=O)O
outcome [1]: inactive | outcome [2]: inactive | outcome [3]: inactive | outcome [4]: inactive | outcome [5]: inactive | outcome [6]: inactive | outcome [7]: inactive | outcome [8]: inactive | outcome [9]: inactive | outcome [10]: inactive | Potency [11]: inactive | outcome [12]: inactive | outcome [13]: inactive | outcome [14]: inactive | outcome [15]: inactive | outcome [16]: inactive | outcome [18]: inactive

Cc1ccccc1N=Nc1ccc(N=Nc2c(O)ccc3ccccc23)c(C)c1
outcome [1]: inactive | outcome [2]: inactive | outcome [3]: inactive | outcome [4]: inactive | outcome [5]: inactive | outcome [6]: inactive | outcome [7]: inactive | outcome [8]: inactive | outcome [9]: inactive | outcome [10]: inactive | Potency [11]: inactive | outcome [12]: inactive | outcome [13]: inactive | outcome [14]: inactive | outcome [15]: inactive | outcome [16]: inactive | Potency [17]: inactive | outcome [18]: inactive
